ChEMBL document CHEMBL1157539, “Thousands of chemical starting points for antimalarial lead identification” (Nature, 2010)

Columns and labels:
Assay type in all cases: functional
[1] = system: Plasmodium falciparum; experiment: GSK_TCMDC: Inhibition of Plasmodium falciparum 3D7 in whole red blood cells, using parasite LDH activity as an index of growth. Test compounds present at 2uM
[2] = system: Plasmodium falciparum; experiment: GSK_TCMDC: Inhibition of Plasmodium falciparum Dd2 in whole red blood cells, using parasite LDH activity as an index of growth. Test compounds present at 2uM
[3] = system: HepG2; experiment: GSK_TCMDC: Percent inhibition of human HepG2 cell line. Test compounds present at 10uM.

Compound | Inhibition [1] [%] | Inhibition [2] [%] | Inhibition [3] [%]
COc1ccc(CNC2CCN(C)CC2)cc1-c1ccc(S(=O)(=O)NC2CCC2)cc1.O=C(O)C(F)(F)F | 98 | 76 | 58
O=C(NCCN1CCC(c2ccncc2)CC1)c1ccc(Nc2nccc(Nc3ccc(Oc4ccccc4)cc3)n2)cc1 | 100 | 90 | 17
CCCC(CNCc1cccc(C)c1)CNc1cc(=O)c2ccccc2[nH]1 (stereo not given) | 99 | 89 | 0
O=C(Nc1cccc(-c2cccc(F)c2)c1)C1CCN(Cc2ccc(O)cc2)CC1 | 87 | 2 | 13
O=C(Nc1cc(Cl)cc(Cl)c1)c1cc(Cl)c(=O)n(Cc2ccc(Cl)cc2)c1 | 89 | 57 | 7
Cc1cccc(NC(=O)c2ccc(C(=O)NC3CCN(CC4CCCCC4)C3)cc2)c1.O=C(O)C(F)(F)F (stereo not given) | 88 | 3 | 17
CC(C)CCCC(C)(C)NC[C@@H](O)[C@H](Cc1ccccc1)NC(=O)c1cccc(OCC2CC2)c1 | 96 | 91 | 99
Cc1cccc2nc(-c3cccc(-c4cccc(NC(=O)C(C)CN(C)C)c4)c3)[nH]c12 (stereo not given) | 100 | 97 | 16
Fc1cccc(COc2ccc(Nc3ncnc4sc(C#C[C@H]5CC[C@H](CNCC(F)(F)F)N5)cc34)cc2Cl)c1 | 100 | 51 | 10
COc1ccc(C(=O)Nc2ccc3nc(N4CCCCC4)cc(C)c3c2)cc1[N+](=O)[O-] | 96 | 7 | 17
Cc1cc(N2CCCC2)nc(Nc2ccc(NC(=O)C(C)Oc3ccccc3)cc2)n1 (stereo not given) | 100 | 58 | 42
CC1CN(C(=O)c2sc3ccccc3c2Cl)CC(C)O1 (stereo not given) | 100 | 98 | 0
CCOc1ccc(C(Cc2ccccc2)NC(=O)c2cccnc2)cc1OCC (stereo not given) | 100 | 98 | 0
CCC(CC)n1c(COC)cc2c3c(N)nc(N)nc3ccc21 | 95 | 0 | 71
NCC1CCCN1Cc1ccc(-c2ccc(-c3nc4cc(C(F)(F)F)ccc4[nH]3)cc2)cc1.O=C(O)C(F)(F)F (stereo not given) | 100 | 98 | 35
Cc1ccc2[nH]c(-c3cc(-c4cccc(CCN5CCOCC5)c4)cnc3N)nc2c1.O=C(O)C(F)(F)F | 100 | 99 | 50
CN1CCCN(Cc2cccc(-c3ccc(NS(=O)(=O)c4cccc5cccnc45)cc3)c2)CC1.O=C(O)C(F)(F)F | 100 | 87 | 44
COc1ccc2nccc([C@@H](O)CN3CCC(NCC(=O)Nc4cc(F)cc(F)c4)CC3)c2n1.O=C(O)C(=O)O | 89 | 28 | 18
CCN(CCC1(c2ccc(Cl)c(Cl)c2)CN(C(=O)c2cc(OC)c(OC)c(OC)c2)CCO1)C1CC2c3ccccc3CC21 (stereo not given) | 80 | 65 | 26
CC(Cl)=CCc1c(C)nc2c(ccc3ccccc32)c1O | 96 | 96 | 24
Cn1cnc2c(Nc3ccncc3)nc(-c3ccc(OC(F)(F)F)cc3)nc21.O=C(O)C(F)(F)F | 100 | 65 | 28
Oc1ccc2[nH]c(-c3cccc(F)c3)nc2c1CN1CCC(O)(c2ccccc2)CC1 | 97 | 72 | 21
c1ccc(CNc2nc(NCCc3c[nH]cn3)nc(N3CCCC4CCCCC43)n2)cc1 (stereo not given) | 98 | 100 | 0
COc1ccc(-c2nc(NC(=O)CS(=O)(=O)c3ccccc3)sc2C)cc1 | 99 | 82 | 7
COc1cc(Cl)c(C)cc1N(Cc1ccccc1-c1ccccc1)S(=O)(=O)c1ccc(C(F)(F)F)cc1 | 90 | 62 | 23
CN(C)CCN(C)Cc1ccc(-c2cccc(-c3nc4ccccc4[nH]3)c2)cc1.O=C(O)C(F)(F)F | 100 | 78 | 46
CN1CCC(NC(=O)c2cc(Oc3ccc4c(c3)CCN4C(=O)Nc3cccc(C(F)(F)F)c3)ccn2)CC1.O=C(O)C(F)(F)F | 92 | 17 | 16
Cc1cccc2nc(-c3ccc(-c4ccc(CN5CCOCC5)cc4)cc3)[nH]c12.O=C(O)C(F)(F)F | 92 | 86 | 29
Cc1cc(N/N=C/c2ccc([N+](=O)[O-])cc2)c2ccc(F)cc2n1 | 100 | 22 | 0
Cc1cccc2nc(-c3ccc(-c4cccc(NC(=O)NCc5ccccc5)c4)cc3)[nH]c12 | 95 | 0 | 25
